# Columns and labels:
# Assay in all cases: DAPPL (digital affinity profiling via proximity ligation, sequencing); 10 mM Tris-HCl pH 7.5, 50 mM NaCl, 1 mM DTT, 4% glycerol, room temperature, 30 min; GST-TFs on glutathione beads, 16-mer random dsDNA library, 0.1% formaldehyde crosslink after washing; high values mean tight binding
# FEV = molecular target: T1, FEV (Homo sapiens, UniProt Q99581 1-238); details: protein: recombinant; tags: N-terminal GST; dsDNA, one strand shown
# T1 sequence: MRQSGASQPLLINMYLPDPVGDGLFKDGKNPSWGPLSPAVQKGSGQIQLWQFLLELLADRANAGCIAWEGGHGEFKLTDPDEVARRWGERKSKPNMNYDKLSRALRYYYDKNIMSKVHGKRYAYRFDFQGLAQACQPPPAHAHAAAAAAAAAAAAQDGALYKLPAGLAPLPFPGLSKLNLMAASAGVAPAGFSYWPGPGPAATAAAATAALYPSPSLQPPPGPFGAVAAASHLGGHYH
# In short: (§1)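 The binding signal reported is, for every hexamer, its read frequency for a factor over its read frequency for the tag-only sample. Reads came from pools of yeast-expressed, GST-fused human transcription factors on glutathione beads, barcoded with DNA and mixed with that sample, which were incubated with 200 nmole of a random double-stranded 16-mer DNA library in Tris/NaCl/DTT/glycerol buffer at room temperature for 30 min. After washing, the pools were crosslinked with 0.1% formaldehyde, proximity-ligated with BsaI/T4 ligase for 1 h at 37 °C, PCR-amplified and sequenced on an Illumina NextSeq500.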
# ETV5 = ETV5 (Homo sapiens, UniProt P41161 1-510); details: protein: recombinant; tags: N-terminal GST; dsDNA, one strand shown
# In short: as §1
# HSF1 = HSF1 (Homo sapiens, UniProt Q00613 1-529); details: protein: recombinant; tags: N-terminal GST; chain copies: 3; dsDNA, one strand shown
# In short: as §1
# SPIC = molecular target: T2, SPIC (Homo sapiens, UniProt Q8N5J4 1-248); details: protein: recombinant; tags: N-terminal GST; dsDNA, one strand shown
# T2 sequence: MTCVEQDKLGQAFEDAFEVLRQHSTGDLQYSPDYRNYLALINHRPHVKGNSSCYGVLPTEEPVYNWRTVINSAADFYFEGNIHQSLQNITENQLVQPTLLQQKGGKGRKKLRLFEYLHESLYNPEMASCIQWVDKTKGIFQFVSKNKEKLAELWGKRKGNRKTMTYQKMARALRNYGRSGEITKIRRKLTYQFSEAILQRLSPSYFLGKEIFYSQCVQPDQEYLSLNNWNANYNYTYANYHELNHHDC
# In short: as §1
# ELF4 = ELF4 (Homo sapiens, UniProt Q99607 1-663); details: protein: recombinant; tags: N-terminal GST; dsDNA, one strand shown
# In short: as §1
# ELK4 = molecular target: T3, ELK4 (Homo sapiens, UniProt P28324-2 1-405); details: protein: recombinant; tags: N-terminal GST; dsDNA, one strand shown
# T3 sequence: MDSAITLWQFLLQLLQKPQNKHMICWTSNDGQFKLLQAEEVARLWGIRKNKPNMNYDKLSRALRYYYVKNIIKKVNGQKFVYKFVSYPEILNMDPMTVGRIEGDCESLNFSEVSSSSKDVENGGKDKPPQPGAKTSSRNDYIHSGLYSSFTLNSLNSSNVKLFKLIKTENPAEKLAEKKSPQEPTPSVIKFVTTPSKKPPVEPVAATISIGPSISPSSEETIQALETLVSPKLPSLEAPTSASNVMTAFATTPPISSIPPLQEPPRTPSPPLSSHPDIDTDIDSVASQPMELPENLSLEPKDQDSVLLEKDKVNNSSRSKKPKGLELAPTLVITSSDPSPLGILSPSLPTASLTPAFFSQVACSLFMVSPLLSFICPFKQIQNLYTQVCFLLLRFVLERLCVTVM
# In short: as §1
# ETV2 = molecular target: T4, ETV2 (Homo sapiens, UniProt O00321 1-342); details: protein: recombinant; tags: N-terminal GST; dsDNA, one strand shown
# T4 sequence: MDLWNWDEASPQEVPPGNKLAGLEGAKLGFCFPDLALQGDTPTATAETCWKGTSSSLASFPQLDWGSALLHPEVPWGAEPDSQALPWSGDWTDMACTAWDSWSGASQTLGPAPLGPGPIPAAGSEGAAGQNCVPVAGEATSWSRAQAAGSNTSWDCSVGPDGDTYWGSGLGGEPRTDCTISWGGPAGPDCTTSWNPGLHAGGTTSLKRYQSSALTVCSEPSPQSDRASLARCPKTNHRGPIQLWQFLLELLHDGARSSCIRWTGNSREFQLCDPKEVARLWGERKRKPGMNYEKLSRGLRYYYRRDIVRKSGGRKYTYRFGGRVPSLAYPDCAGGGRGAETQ
# In short: as §1
# ELF3 = molecular target: T5, ELF3 (Homo sapiens, UniProt P78545 1-371); details: protein: recombinant; tags: N-terminal GST; dsDNA, one strand shown
# T5 sequence: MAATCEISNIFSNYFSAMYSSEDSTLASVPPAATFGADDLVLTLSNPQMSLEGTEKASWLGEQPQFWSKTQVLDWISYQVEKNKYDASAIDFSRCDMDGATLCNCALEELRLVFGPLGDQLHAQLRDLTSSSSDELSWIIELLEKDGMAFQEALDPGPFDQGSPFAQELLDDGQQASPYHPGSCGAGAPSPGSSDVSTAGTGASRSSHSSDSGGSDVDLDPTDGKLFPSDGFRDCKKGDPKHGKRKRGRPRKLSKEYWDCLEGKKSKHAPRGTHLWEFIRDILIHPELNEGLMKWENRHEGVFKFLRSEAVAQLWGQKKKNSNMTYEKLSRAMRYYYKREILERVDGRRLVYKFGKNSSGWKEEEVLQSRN
# In short: as §1
# ETV1 = ETV1 (Homo sapiens, UniProt P50549 1-477); details: protein: recombinant; tags: N-terminal GST; dsDNA, one strand shown
# In short: as §1
# ERF = molecular target: T6, ERF (Homo sapiens, UniProt P50548 1-548); details: protein: recombinant; tags: N-terminal GST; dsDNA, one strand shown
# T6 sequence: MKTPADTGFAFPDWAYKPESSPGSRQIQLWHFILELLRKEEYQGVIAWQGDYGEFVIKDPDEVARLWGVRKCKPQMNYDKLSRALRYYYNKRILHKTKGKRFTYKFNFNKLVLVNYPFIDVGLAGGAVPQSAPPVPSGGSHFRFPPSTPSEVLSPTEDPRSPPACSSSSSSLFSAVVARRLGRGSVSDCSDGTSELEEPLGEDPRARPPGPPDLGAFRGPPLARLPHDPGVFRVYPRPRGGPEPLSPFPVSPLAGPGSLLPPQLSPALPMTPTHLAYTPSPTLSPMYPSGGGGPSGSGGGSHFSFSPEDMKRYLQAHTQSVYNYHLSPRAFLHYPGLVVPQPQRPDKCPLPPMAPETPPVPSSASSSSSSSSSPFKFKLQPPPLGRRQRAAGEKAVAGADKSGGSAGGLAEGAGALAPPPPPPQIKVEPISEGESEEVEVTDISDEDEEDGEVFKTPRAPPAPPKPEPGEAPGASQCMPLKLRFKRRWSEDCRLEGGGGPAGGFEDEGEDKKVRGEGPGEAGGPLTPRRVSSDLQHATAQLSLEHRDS
# In short: as §1
# ETV3L = molecular target: T7, ETV3L (Homo sapiens, UniProt Q6ZN32 1-361); details: protein: recombinant; tags: N-terminal GST; dsDNA, one strand shown
# T7 sequence: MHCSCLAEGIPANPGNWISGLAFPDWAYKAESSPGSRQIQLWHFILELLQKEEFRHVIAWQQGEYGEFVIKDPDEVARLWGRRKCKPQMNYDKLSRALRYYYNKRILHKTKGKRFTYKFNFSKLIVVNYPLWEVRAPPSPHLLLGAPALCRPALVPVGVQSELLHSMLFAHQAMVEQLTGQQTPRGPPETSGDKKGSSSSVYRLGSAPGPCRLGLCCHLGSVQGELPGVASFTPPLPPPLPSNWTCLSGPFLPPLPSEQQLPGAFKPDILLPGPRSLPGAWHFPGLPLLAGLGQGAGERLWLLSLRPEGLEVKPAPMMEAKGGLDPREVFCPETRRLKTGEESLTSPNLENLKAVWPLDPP
# In short: as §1
# ETS2 = molecular target: T8, ETS2 (Homo sapiens, UniProt P15036 1-469); details: protein: recombinant; tags: N-terminal GST; dsDNA, one strand shown
# T8 sequence: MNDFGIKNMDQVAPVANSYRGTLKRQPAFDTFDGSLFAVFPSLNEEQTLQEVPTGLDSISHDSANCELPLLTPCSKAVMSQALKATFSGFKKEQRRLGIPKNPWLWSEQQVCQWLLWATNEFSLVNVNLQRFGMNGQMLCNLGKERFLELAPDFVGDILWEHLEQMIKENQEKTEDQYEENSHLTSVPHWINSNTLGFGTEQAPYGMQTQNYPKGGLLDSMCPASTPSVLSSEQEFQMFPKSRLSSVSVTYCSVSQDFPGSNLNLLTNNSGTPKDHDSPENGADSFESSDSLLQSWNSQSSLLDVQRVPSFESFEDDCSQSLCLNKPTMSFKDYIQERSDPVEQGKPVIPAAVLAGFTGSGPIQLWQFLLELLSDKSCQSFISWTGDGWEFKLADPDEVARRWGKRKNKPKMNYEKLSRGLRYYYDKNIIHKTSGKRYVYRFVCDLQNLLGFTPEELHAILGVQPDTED
# In short: as §1
# SPDEF = molecular target: T9, SPDEF (Homo sapiens, UniProt O95238 1-335); details: protein: recombinant; tags: N-terminal GST; dsDNA, one strand shown
# T9 sequence: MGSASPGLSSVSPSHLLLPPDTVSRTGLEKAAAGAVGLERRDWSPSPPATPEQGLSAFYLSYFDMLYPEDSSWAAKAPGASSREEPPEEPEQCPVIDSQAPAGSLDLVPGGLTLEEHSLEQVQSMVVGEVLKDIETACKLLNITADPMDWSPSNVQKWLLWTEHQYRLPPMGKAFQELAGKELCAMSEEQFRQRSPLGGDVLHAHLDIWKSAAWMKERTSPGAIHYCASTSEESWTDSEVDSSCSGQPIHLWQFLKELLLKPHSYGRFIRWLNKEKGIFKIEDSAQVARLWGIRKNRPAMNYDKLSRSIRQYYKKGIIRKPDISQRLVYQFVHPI
# In short: as §1
# ETV7 = molecular target: T10, ETV7 (Homo sapiens, UniProt Q9Y603 1-341); details: protein: recombinant; tags: N-terminal GST; dsDNA, one strand shown
# T10 sequence: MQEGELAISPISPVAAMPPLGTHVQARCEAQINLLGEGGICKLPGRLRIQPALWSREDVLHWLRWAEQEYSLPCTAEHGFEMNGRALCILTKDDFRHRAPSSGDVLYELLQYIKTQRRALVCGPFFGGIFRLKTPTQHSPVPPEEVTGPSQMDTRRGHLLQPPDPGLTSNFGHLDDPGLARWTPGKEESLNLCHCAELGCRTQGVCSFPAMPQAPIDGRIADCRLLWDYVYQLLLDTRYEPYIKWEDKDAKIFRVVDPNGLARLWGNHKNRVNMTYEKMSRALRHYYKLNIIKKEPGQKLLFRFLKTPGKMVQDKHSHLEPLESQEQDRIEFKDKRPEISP
# In short: as §1
# ELF5 = molecular target: T11, ELF5 (Homo sapiens, UniProt Q9UKW6-2 1-255); details: protein: recombinant; tags: N-terminal GST; dsDNA, one strand shown
# T11 sequence: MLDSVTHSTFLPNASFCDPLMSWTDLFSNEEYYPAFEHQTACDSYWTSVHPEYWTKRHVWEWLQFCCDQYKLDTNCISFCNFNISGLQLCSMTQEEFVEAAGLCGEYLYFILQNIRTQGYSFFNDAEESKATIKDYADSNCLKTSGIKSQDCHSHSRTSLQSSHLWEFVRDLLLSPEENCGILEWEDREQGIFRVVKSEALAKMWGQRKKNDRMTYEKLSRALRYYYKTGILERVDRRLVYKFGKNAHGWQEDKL
# In short: as §1
# ETV3 = molecular target: T12, ETV3 (Homo sapiens, UniProt P41162-2 1-143); details: protein: recombinant; tags: N-terminal GST; dsDNA, one strand shown
# T12 sequence: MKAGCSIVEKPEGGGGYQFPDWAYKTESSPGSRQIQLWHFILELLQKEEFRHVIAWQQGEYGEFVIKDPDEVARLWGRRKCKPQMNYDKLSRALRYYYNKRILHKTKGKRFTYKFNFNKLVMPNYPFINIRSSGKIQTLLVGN
# In short: as §1
# ETV6 = ETV6 (Homo sapiens, UniProt P41212 1-452); details: protein: recombinant; tags: N-terminal GST; dsDNA, one strand shown
# In short: as §1
# Sequence of ETV1 (P50549 whole entry): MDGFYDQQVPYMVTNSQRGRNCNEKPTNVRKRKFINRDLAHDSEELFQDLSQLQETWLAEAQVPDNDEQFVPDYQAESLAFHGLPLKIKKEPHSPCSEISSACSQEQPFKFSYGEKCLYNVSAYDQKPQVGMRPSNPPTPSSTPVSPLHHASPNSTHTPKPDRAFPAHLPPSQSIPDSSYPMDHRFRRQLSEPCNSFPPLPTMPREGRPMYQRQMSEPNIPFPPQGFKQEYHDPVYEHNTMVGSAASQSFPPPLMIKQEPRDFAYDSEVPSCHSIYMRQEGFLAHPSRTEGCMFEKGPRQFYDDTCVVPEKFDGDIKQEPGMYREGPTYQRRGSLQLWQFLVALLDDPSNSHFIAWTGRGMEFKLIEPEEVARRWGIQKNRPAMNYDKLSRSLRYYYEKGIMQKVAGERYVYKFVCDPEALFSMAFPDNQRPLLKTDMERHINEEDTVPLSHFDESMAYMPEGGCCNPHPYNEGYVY
# Sequence of ETV6 (P41212 whole entry): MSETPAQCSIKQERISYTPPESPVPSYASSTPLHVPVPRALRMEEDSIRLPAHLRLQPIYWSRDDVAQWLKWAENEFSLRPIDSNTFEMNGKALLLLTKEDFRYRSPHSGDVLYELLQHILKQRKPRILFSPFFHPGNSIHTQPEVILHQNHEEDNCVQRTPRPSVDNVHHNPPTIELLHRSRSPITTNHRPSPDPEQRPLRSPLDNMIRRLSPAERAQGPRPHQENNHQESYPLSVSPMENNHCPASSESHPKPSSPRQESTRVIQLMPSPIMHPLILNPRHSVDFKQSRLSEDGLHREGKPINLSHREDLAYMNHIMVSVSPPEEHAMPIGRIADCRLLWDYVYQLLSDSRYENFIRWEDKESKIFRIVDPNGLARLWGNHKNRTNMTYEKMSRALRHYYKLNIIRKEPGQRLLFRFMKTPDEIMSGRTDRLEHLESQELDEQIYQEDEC
# Sequence of ETV5 (P41161 whole entry): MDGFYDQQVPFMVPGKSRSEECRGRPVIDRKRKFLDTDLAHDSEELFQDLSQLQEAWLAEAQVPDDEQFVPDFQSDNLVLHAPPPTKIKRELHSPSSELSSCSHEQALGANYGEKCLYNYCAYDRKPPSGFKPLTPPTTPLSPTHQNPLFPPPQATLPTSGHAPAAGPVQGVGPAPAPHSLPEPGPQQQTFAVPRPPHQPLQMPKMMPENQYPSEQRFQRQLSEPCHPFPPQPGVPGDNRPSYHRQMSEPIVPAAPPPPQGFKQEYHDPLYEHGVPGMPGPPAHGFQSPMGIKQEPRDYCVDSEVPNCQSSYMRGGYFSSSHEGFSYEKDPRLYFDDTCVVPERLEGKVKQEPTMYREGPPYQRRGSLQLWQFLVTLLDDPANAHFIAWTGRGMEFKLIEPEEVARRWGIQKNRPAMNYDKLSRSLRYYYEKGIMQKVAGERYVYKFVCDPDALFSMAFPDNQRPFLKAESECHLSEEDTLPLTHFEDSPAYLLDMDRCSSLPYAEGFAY
# Sequence of HSF1 (Q00613 whole entry): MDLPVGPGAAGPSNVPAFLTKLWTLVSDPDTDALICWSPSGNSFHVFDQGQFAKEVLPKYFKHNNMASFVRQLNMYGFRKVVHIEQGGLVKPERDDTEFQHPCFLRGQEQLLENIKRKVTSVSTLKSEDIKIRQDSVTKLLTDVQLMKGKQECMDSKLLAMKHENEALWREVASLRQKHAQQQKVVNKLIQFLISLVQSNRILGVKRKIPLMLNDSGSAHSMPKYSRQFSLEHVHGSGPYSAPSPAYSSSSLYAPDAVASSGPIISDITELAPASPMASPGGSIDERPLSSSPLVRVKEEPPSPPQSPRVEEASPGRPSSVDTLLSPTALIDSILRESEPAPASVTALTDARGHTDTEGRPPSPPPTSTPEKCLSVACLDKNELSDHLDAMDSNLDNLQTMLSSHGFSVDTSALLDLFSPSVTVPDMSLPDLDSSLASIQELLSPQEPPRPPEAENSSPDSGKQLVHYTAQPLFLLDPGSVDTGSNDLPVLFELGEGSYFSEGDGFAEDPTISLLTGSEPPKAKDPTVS
# Sequence of ELF4 (Q99607 whole entry): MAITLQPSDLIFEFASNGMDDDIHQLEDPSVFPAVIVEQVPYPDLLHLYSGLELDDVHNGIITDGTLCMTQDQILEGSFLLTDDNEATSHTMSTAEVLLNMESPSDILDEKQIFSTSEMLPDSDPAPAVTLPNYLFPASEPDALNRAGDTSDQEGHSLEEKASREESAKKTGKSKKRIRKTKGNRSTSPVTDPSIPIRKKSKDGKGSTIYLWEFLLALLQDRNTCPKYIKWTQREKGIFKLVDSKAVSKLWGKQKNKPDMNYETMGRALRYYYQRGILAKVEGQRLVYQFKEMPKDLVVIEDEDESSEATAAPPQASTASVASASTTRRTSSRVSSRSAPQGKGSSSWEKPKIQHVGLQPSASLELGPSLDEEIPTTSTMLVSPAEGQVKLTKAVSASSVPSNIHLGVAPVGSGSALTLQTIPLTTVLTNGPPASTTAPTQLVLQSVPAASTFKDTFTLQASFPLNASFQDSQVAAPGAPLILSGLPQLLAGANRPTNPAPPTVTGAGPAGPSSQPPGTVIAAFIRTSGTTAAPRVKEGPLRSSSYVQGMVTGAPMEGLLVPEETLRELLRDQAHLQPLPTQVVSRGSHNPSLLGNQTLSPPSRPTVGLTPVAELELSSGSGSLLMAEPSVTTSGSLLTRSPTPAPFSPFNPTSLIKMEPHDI
sequence,measurement,setting,value
CGCTCC,binding signal,FEV,"1.34 fold enrichment (6-mer frequency, TF over GST control)"
same,binding signal,ETV5,"1.31 fold enrichment (6-mer frequency, TF over GST control)"
same,binding signal,HSF1,"1.09 fold enrichment (6-mer frequency, TF over GST control)"
same,binding signal,SPIC,"1.33 fold enrichment (6-mer frequency, TF over GST control)"
same,binding signal,ELF4,"1.38 fold enrichment (6-mer frequency, TF over GST control)"
same,binding signal,ELK4,"1.41 fold enrichment (6-mer frequency, TF over GST control)"
same,binding signal,ETV2,"1.36 fold enrichment (6-mer frequency, TF over GST control)"
same,binding signal,ELF3,"1.3 fold enrichment (6-mer frequency, TF over GST control)"
same,binding signal,ETV1,"1.26 fold enrichment (6-mer frequency, TF over GST control)"
same,binding signal,ERF,"1.31 fold enrichment (6-mer frequency, TF over GST control)"
same,binding signal,ETV3L,"1.4 fold enrichment (6-mer frequency, TF over GST control)"
same,binding signal,ETS2,"1.39 fold enrichment (6-mer frequency, TF over GST control)"
same,binding signal,SPDEF,"1.22 fold enrichment (6-mer frequency, TF over GST control)"
same,binding signal,ETV7,"1.18 fold enrichment (6-mer frequency, TF over GST control)"
same,binding signal,ELF5,"1.23 fold enrichment (6-mer frequency, TF over GST control)"
same,binding signal,ETV3,"1.19 fold enrichment (6-mer frequency, TF over GST control)"
same,binding signal,ETV6,"1.11 fold enrichment (6-mer frequency, TF over GST control)"

# — article PMC7862700, “An all-to-all approach to the identification of sequence-specific readers for epigenetic DNA modifications on cytosine”
